# Measurements taken from PubChem BioAssay (Tox21).
# Unmarked numbers belong to inactive results. Results filed as inconclusive are left out. A call without a number means that no potency is given here. The source made the active and inactive calls. Unless noted, the call rests on the fitted dose curve; in most records, active means well fitted curve in the direction sought with a large enough effect in the repeat runs; inconclusive means weak or mixed curves; inactive means no such curve, though single readings can be large; an effect the other way counts as inactive or inconclusive.
# Experiments:
# [1] = biological target: Estrogen receptor (Homo sapiens) (UniProt P03372); test: qHTS assay to identify small molecule agonists of the estrogen receptor alpha (ER-alpha) signaling pathway in the presence of an antagonist (AID 1259383; calls by dose curve; further: top concentration of the series differs between compounds; nearly all actives have a fitted effect of over 15% in size)
# Estrogen receptor (Homo sapiens), sequence (P03372 whole entry, looked up): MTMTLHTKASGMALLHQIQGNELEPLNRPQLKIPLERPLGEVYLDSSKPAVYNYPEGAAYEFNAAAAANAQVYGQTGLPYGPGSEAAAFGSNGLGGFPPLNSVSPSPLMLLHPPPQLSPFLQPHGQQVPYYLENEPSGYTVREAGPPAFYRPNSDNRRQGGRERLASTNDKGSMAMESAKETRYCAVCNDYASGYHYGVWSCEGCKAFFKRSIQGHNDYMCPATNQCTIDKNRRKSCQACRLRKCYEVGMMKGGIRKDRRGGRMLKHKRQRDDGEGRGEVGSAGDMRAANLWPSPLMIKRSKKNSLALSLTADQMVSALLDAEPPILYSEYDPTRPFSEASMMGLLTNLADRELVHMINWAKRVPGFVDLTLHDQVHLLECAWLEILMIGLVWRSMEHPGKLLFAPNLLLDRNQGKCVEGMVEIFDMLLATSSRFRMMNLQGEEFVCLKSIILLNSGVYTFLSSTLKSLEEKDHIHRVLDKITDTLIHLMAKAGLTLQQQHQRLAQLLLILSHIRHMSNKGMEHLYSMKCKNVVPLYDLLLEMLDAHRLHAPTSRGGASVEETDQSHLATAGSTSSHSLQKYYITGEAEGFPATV
# How it was run: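 ER-alpha agonism measured under antagonist challenge: 10.0nM ICI-182,780 (final) plus compound, 15 concentrations, 22hr, VM7Luc4E2 ERE-luciferase cells. Read by luminescence.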
# [2] = qHTS assay to identify small molecule agonists or antagonists of the thyroid stimulating hormone receptor (TSHR) signaling pathway - wild type cell line counter screen (AID 1259384; calls by dose curve)
# How it was run: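 Wild-type HEK293 cells were plated 18 h at 37 C/5% CO2, pin-dosed with compound plus Ro20-1724 medium, held 30 min at room temperature, then given cAMP-d2 and anti-cAMP-cryptate; fluorescence was read after 1 h. Fifteen concentrations, triplicate.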
# [3] = biological target: Thyrotropin receptor (Homo sapiens) (UniProt P16473); test: qHTS assay to identify small molecule antagonists of the thyroid stimulating hormone receptor (TSHR) signaling pathway (AID 1259385; calls by dose curve; further: nearly all actives have a fitted effect of over 20% in size)
# Thyrotropin receptor (Homo sapiens), sequence (P16473 whole entry, looked up): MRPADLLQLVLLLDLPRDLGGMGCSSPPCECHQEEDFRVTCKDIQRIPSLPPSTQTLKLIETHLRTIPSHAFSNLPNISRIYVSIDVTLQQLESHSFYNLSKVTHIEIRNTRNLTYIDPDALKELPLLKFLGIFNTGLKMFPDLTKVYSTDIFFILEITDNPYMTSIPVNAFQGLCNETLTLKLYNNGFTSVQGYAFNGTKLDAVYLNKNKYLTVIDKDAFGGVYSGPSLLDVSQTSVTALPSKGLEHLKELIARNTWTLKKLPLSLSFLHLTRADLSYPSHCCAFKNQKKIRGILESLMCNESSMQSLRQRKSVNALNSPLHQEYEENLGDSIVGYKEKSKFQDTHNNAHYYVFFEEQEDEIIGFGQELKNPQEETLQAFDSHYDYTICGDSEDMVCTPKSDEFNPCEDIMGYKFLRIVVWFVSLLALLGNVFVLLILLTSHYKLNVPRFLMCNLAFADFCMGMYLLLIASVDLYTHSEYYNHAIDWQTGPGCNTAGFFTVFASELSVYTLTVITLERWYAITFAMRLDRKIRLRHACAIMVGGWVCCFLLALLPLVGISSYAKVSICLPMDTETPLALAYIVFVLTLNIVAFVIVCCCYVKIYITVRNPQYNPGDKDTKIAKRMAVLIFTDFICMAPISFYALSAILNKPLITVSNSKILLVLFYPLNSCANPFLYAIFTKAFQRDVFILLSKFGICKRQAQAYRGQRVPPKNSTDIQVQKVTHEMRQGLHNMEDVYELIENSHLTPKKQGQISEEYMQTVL
# How it was run: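 TSHR-HEK293 cells were plated and held 18 h at 37C/5% CO2, then given compound plus Ro20-1724 and stimulated with TSH at 1.5 ng/mL final. After 30 min at room temperature, cAMP was detected with cAMP-d2/anti-cAMP-cryptate (1 h) by fluorescence.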
# [4] = qHTS assay to identify small molecule agonists of the estrogen receptor alpha (ER-alpha) signaling pathway in the presence of an antagonist - cell viability counter screen (AID 1259386);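 further: series mostly up to about 92 µM; cells exposed to compounds for 22 h at 37 °C before the viability read; nearly all actives have a fitted effect of over 30% in size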
# How it was run: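 Steps: 5-day stripped-FBS culture; seed and incubate 24hr; add ICI-182,780 (10.0nM final); pin 15-point compound titration; incubate 22hr at 37C; add CellTiter-Fluor at 21hr; read fluorescence.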
# [5] = qHTS assay to identify small molecule antagonists of the progesterone receptor (PR) signaling pathway - cell viability counter screen (AID 1346798); further: series mostly up to about 92 µM; nearly all actives have a fitted effect of over 50% in size
# How it was run: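 ATP content as viability readout: CellTiter-Glo luminescence, 30 min room temperature, in PR-UAS-bla HEK293T cells after 16 hr compound/R5020 treatment at 37C and 5% CO2.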
# [6] = qHTS assay to identify small molecule agonists of the progesterone receptor (PR) signaling pathway - cell viability counter screen (AID 1346799; calls by dose curve; further: nearly all actives have a fitted effect of over 45% in size)
# How it was run: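 Cytotoxicity in PR-bla HEK293T cells: 16 h compound, 37C; CellTiter-Glo added post-FRET read; luminescence after 30 min RT.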
# [7] = qHTS assay to identify small molecule agonists of the TGF-beta/Smad signaling pathway - cell viability counter screen (AID 1346829); further: top concentration of the series differs between compounds; nearly all actives have a fitted effect of over 45% in size
# How it was run: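 After overnight seating at 37 C and 5% CO2, reporter cells got compounds for 5 hr and FRET substrate for 2 hr; cell viability then came from CellTiter-Glo luminescence.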
# [8] = qHTS assay to identify small molecule agonists of the TGF-beta/Smad signaling pathway (AID 1346859; active means well fitted activation curve with a large enough effect in the signal ratio in the repeat runs, not every such curve was filed as active; the % refers to the signal ratio; further: series mostly up to about 77 µM)
# How it was run: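 Stable Smad binding element-beta-lactamase HEK 293T cells; 5 hr compound exposure at 37 C under 5% CO2; 2 hr room-temperature substrate step; fluorescence excited at 405 nm, collected at 460 nm and 530 nm.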
# [9] = biological target: Thyrotropin-releasing hormone receptor (Homo sapiens) (UniProt P34981); test: qHTS assay to identify small molecule antagonists of the thyrotropin-releasing hormone receptor (TRHR) signaling pathway (AID 1346877; active means well fitted inhibition curve with a large enough effect in the repeat runs, not every such curve was filed as active; further: series mostly up to about 51 µM)
# Thyrotropin-releasing hormone receptor (Homo sapiens), sequence (P34981 whole entry, looked up): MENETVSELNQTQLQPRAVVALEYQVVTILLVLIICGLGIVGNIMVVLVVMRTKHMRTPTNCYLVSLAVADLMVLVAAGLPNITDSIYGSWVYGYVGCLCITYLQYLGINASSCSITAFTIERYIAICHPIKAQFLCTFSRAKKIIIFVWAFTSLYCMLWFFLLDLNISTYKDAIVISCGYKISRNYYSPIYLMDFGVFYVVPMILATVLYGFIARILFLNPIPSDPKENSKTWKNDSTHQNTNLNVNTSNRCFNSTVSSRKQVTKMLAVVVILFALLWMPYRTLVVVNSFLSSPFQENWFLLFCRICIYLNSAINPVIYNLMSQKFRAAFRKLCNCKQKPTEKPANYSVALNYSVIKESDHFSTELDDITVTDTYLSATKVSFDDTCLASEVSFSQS
# How it was run: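 Human TRHR in HEK293 cells; inhibition of the intracellular calcium rise triggered by 1 nM TRH was followed by fluorescence over 3 min. Compounds were run at 15 concentrations, three replicates each.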
# [10] = biological target: Thyrotropin-releasing hormone receptor (Homo sapiens) (UniProt P34981); test: qHTS assay to identify small molecule agonists of the thyrotropin-releasing hormone receptor (TRHR) signaling pathway (AID 1346891; calls by dose curve;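 further: HEK293 cells expressing TRHR with calcium dye readout; series mostly up to about 58 µM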)
# How it was run: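 In 1536-format, 1500 TRHR-Hek293 cells per well grew 18 h, took up calcium dye for 2 h at 37 °C, received compound, and were read kinetically; 15-point titrations, triplicates.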
# [11] = Human pregnane X receptor (PXR) small molecule agonists, qHTS cell viability counter screen (AID 1346977); further: nearly all actives have a fitted effect of over 50% in size
# How it was run: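 Readout is CellTiter-Fluor fluorescence from PXR-Luc HepG2 cells. Plated cells rested 5hr, then were treated with compounds for 24hr at 37C and 5% CO2, with reagent present during the last hour.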
# [12] = Caspase-3/7 induction in HepG2 cells by small molecules, qHTS assay (AID 1346978); further: nearly all actives have a fitted effect of over 15% in size
# How it was run: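 Wild-type HepG2 cells (2,000/well) were settled 5 h at 37 C, 5% CO2, then exposed to compounds in DMSO for 17 h. Caspase-3/7 activity was read by luminescence 30 min after adding Caspase-Glo 3/7 reagent at room temperature.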
# [13] = Caspase-3/7 induction in CHO-K1 cells by small molecules, qHTS cell viability counter screen (AID 1346979); further: nearly all actives have a fitted effect of over 35% in size
# How it was run: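 To flag cytotoxic compounds, treated CHO-K1 wild-type cells were given CellTiter-Fluor at 16hr and read fluorescently after 1hr at 37C; the caspase-3/7 luminescence was measured in these same wells.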
# [14] = Caspase-3/7 induction in CHO-K1 cells by small molecules, qHTS assay (AID 1346980); further: nearly all actives have a fitted effect of over 15% in size
# How it was run: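 Wild-type cells were seeded at 1,500 per well and settled 5 hr at 37 C, 5% CO2, then exposed to DMSO-dissolved compounds for 17 hr. Caspase-Glo 3/7 reagent was added, and luminescence was read after 30min at room temperature.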
# [15] = Caspase-3/7 induction in HepG2 cells by small molecules, qHTS cell viability counter screen (AID 1346981); further: series mostly up to about 92 µM; nearly all actives have a fitted effect of over 30% in size
# How it was run: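 The parent HepG2 line is plated at 2,000 cells per well and rested 5 hr before compound pinning from DMSO stocks. Following a 16-hr treatment at 37 C, a fluorogenic live-cell substrate (CellTiter-Fluor) reports viability after 1 hr.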
# [16] = biological target: Nuclear receptor subfamily 1 group I member 2 (Homo sapiens) (UniProt O75469); test: Human pregnane X receptor (PXR) small molecule agonists, qHTS assay (AID 1346982); further: nearly all actives have a fitted effect of over 35% in size; further: potency means the concentration at half of the fitted maximal effect
# Nuclear receptor subfamily 1 group I member 2 (Homo sapiens), sequence (O75469 whole entry, looked up): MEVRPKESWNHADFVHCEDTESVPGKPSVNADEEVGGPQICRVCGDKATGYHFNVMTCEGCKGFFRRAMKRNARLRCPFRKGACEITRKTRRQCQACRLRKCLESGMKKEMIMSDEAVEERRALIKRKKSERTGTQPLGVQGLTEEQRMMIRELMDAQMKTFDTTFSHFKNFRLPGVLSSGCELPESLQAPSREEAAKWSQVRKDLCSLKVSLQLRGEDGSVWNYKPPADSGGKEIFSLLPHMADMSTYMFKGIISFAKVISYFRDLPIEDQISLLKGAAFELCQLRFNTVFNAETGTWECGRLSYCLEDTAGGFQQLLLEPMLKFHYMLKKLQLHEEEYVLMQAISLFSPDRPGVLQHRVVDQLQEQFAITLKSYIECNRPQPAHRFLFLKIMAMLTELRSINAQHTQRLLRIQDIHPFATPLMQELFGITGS
# How it was run: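 After plating in 5% charcoal-stripped FBS and a 5 hr rest, PXR-Luc HepG2 cells received compounds in DMSO. Following 24 hr at 37 C, ONE-Glo was added and light output read.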
# [17] = biological target: Progesterone receptor (Homo sapiens) (UniProt P06401); test: qHTS assay to identify small molecule agonists of the progesterone receptor (PR) signaling pathway (AID 1346784; calls by dose curve; further: nearly all actives have a fitted effect of over 30% in size)
# Progesterone receptor (Homo sapiens), sequence (P06401 whole entry, looked up): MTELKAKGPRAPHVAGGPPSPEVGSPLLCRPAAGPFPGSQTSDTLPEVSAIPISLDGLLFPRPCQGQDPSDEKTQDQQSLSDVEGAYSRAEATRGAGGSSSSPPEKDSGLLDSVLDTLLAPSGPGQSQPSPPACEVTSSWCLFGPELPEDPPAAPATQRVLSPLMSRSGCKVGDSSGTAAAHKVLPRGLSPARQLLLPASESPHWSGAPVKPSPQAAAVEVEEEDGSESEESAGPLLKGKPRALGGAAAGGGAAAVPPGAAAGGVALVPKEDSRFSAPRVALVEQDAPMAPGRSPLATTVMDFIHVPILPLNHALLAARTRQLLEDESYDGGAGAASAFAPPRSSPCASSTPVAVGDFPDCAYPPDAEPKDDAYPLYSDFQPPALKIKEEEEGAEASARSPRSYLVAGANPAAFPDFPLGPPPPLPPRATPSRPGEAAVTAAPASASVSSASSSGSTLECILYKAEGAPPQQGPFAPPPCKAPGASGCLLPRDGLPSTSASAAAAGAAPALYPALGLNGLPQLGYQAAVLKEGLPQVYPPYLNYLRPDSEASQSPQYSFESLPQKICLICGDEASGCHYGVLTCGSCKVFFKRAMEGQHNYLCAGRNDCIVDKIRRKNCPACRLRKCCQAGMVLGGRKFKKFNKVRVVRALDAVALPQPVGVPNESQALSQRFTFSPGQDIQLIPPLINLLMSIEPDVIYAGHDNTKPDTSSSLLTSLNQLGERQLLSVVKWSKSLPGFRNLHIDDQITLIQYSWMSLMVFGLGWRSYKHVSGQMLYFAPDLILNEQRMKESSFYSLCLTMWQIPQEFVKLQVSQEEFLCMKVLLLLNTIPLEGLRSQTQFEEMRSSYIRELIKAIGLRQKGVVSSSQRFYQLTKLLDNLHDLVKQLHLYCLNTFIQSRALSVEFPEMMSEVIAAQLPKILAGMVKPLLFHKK
# How it was run: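 Using charcoal-stripped serum (2%) to limit endogenous steroids, PR-UAS-bla HEK 293T cells received compounds for 16 hr at 37C after 6 hr plating; beta-lactamase FRET fluorescence was recorded following 2 hr substrate loading at room temperature.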
# [18] = qHTS assay to identify small molecule antagonists of the TGF-beta/Smad signaling pathway - cell viability counter screen (AID 1346824); further: nearly all actives have a fitted effect of over 50% in size
# How it was run: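 SBE-bla HEK 293T cells were plated overnight at 37 C, then given compounds in DMSO plus TGF-beta1 (added as 0.25 ng/mL solution) for 5 hr. After the bla read, CellTiter-Glo was added to the same wells and luminescence read after 30 min at room temperature.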
# [19] = biological target: Progesterone receptor (Homo sapiens) (UniProt P06401); test: qHTS assay to identify small molecule antagonists of the progesterone receptor (PR) signaling pathway (AID 1346795; active means well fitted inhibition curve with a large enough effect in the signal ratio in the repeat runs, not every such curve was filed as active; the % refers to the signal ratio; further: potency means the concentration at half of the fitted maximal effect)
# How it was run: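 Inhibition of R5020-induced (1 nM final) beta-lactamase reporter signal in PR-UAS-bla HEK293T cells was scored by FRET fluorescence after overnight (16 hr) compound treatment.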
# [20] = biological target: Nuclear receptor subfamily 1 group I member 2 (Rattus norvegicus) (UniProt Q9R1A7); test: Rat pregnane X receptor (rPXR) activation by small molecules, qHTS assay (AID 1346983); details: rPXR luciferase reporter cells, One-Glo luminescence, 24 h; max activation: active compounds read high; further: nearly all actives have a fitted effect of over 20% in size
# Nuclear receptor subfamily 1 group I member 2 (Rattus norvegicus), sequence (Q9R1A7 whole entry, looked up): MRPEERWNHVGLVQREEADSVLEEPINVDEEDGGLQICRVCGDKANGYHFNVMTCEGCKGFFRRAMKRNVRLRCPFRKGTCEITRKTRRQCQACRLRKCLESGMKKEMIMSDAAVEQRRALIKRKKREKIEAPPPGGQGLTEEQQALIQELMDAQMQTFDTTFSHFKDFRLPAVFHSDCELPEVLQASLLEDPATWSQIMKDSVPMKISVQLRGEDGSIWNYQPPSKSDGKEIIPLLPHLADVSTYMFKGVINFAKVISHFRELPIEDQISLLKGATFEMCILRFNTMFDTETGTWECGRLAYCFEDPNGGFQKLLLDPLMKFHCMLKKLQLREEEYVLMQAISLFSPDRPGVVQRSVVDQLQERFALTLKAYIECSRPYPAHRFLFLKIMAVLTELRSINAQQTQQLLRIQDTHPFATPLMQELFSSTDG
# How it was run: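 Cell-based rPXR luciferase reporter assay, 2,000 cells per well, rested 5hr at 37 C before compound addition in DMSO, then 24 hr at 37 C. One-Glo reagent was added and luminescence read after 30 min at room temperature.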
SMILES,Potency [1],outcome [2],outcome [3],outcome [4],outcome [5],Potency [6],outcome [7],outcome [8],outcome [9],Potency [10],outcome [11],outcome [12],Potency [13],outcome [14],outcome [15],Potency [16],Potency [17],outcome [18],Potency [19],max activation [20] [%]
COc1cc(S(N)(=O)=O)cc(C(=O)O)c1OC,inactive,inactive,inactive,inactive,inactive,inactive,inactive,inactive,inactive,inactive,inactive,inactive,inactive,inactive,inactive,inactive,–,–,–,–
CC(C)(O)CCCC1=CCC(C=O)CC1 (stereo unspecified),inactive,inactive,inactive,inactive,inactive,inactive,inactive,inactive,inactive,inactive,inactive,inactive,inactive,inactive,inactive,–,inactive,inactive,–,–
CCCCCCCCCCCC(C)=O,inactive,inactive,–,inactive,inactive,inactive,inactive,inactive,inactive,inactive,inactive,inactive,inactive,inactive,inactive,inactive,inactive,inactive,inactive,–
C/C=C/C(=O)CCCC,inactive,inactive,inactive,inactive,inactive,inactive,inactive,inactive,inactive,inactive,inactive,inactive,inactive,–,inactive,inactive,inactive,inactive,–,–
CC(C)C(=O)Nc1cccc(C2CN3CCSC3=N2)c1 (stereo unspecified),inactive,inactive,inactive,inactive,inactive,inactive,inactive,inactive,inactive,–,inactive,inactive,inactive,–,inactive,inactive,–,inactive,inactive,–
CCC(C)c1nccnc1OC (stereo unspecified),inactive,inactive,inactive,inactive,inactive,inactive,inactive,inactive,inactive,inactive,inactive,inactive,inactive,inactive,inactive,inactive,–,inactive,–,–
N=C(N)S(=O)O,inactive,inactive,inactive,inactive,inactive,inactive,inactive,inactive,inactive,inactive,inactive,inactive,inactive,inactive,inactive,inactive,–,inactive,–,–
CC(=O)c1ccc2ccc3ccccc3c2c1,inactive,inactive,inactive,inactive,–,–,–,inactive,–,–,inactive,inactive,–,inactive,inactive,60.8 µM (active),inactive,inactive,9.63 µM (active),–
CC1(C)S[C@@H]2[C@H](NC(=O)Cc3ccccc3)C(=O)N2[C@H]1C(=O)O (tested in a mixture with another compound),inactive,inactive,inactive,inactive,–,inactive,inactive,inactive,inactive,inactive,inactive,inactive,inactive,inactive,inactive,–,inactive,inactive,–,–
N#Cc1cc(NC(=O)C(=O)O)c(Cl)c(NC(=O)C(=O)O)c1,inactive,inactive,inactive,inactive,inactive,inactive,inactive,inactive,–,–,inactive,inactive,inactive,inactive,inactive,inactive,inactive,inactive,–,–
CC(C)=CCC/C(C)=C\C#N,inactive,inactive,inactive,inactive,–,–,inactive,inactive,inactive,inactive,inactive,inactive,inactive,inactive,inactive,inactive,inactive,inactive,inactive,–
COc1ccccc1N1CCN(CC(O)COc2cc(OC)c(OC)c(OC)c2)CC1 (stereo unspecified),inactive,inactive,inactive,inactive,–,–,inactive,inactive,inactive,inactive,inactive,inactive,inactive,–,inactive,inactive,–,inactive,inactive,–
CC(=O)/C=C/C=C1/C2CCC(C2)C1(C)C (stereo unspecified),inactive,inactive,inactive,inactive,inactive,inactive,inactive,inactive,inactive,inactive,inactive,inactive,inactive,inactive,inactive,3.76 µM (active),–,inactive,inactive,–
CC(O)CCCCn1c(=O)c2c(ncn2C)n(C)c1=O (stereo unspecified),inactive,inactive,inactive,inactive,inactive,inactive,inactive,inactive,–,–,inactive,inactive,inactive,inactive,inactive,inactive,inactive,inactive,–,-1.02
NS(=O)(=O)c1cc2c(cc1C(F)(F)F)NCNS2(=O)=O,inactive,inactive,inactive,inactive,inactive,inactive,inactive,inactive,–,–,inactive,inactive,–,inactive,inactive,inactive,inactive,inactive,–,-2.82
